# A selection: hits, their analogues and other compounds. The true share with any hit is near 5.4%.
# PP1 inh: blocks human PP1-alpha phosphatase, a PP5 counter-screen | P62136 | purified PP1alpha, OMFP fluorescence | AID 2235 | actives 0.9% (n = 320,000) | inhibition, % at 6.7 µM;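 active = inhibition above the mean inhibition of all tested compounds plus 3 SD, computed separately for each screening campaign, cut at about 15% in these data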
# ALR H2O2 inh: human ALR oxidase inhibition via reduced H2O2; purified ALR, DTT oxidation, H2O2 HRP-luminol luminescence; inhibition, % (concentration not given with the values); actives 3.8% (n = 290,000); AID 485317;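 active = mean replicate inhibition above about 79%, with every replicate also reaching it, limit read from the data; inconclusive = only one of the two criteria met; inactive = mean below limit and not every replicate reaching it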
# PP5 primary: inhibitors of human protein phosphatase 5 (PP5); P53041; purified PP5c, OMFP substrate fluorescence; inhibition, % at 6.7 µM; actives 0.18% (n = 320,000);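 active = inhibition above the campaign's mean inhibition across all tested compounds plus 3 SD, cut at about 9.5% in these data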;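 note: 0% = DMSO only and 100% = 100 µM cantharidin control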
# Target sequence (P53041 whole entry, looked up): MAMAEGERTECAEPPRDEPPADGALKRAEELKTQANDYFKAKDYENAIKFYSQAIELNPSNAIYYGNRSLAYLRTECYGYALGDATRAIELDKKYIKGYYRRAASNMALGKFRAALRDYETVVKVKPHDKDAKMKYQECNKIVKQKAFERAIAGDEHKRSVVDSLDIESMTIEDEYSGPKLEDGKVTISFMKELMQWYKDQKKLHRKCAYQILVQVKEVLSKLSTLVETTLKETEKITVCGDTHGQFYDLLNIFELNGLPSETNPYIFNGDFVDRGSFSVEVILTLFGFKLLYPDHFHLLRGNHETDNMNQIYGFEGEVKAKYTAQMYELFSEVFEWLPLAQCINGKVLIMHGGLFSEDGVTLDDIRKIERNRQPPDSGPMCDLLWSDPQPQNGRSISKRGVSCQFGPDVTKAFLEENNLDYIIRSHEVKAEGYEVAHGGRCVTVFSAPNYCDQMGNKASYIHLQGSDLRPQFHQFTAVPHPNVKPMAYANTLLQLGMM
# CSC inhib: blocks cancer stem cells; inhibition, % at 7.5 µM; AID 2717; cancer stem cell-like cells viability, luminescence; actives 1.1% (n = 300,000); in the data active = inhibition above about 75%; inconclusive = no clear call, values can overlap the other calls; tested in HMLE shEcad cells
# Calb FLC: affects C. albicans growth with fluconazole. actives 0.57% (n = 300,000). growth inhibition, % (concentration not given with the values). C. albicans CaCi-2 (fluconazole-resistant clinical isolate) + fluconazole, Alamar Blue growth, 48 h;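 active = growth inhibition above about 58% in most replicates, limit read from the data, passing the limit was not always enough; inconclusive = exactly half the replicates above a set limit; inactive = most replicates below a set limit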;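 note: all wells also contain fluconazole at 8 µg/ml as a sub-toxic cotreatment; 0% = median of DMSO wells and 100% = median of geldanamycin control wells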
# Numbers without * were called inactive; ? = inconclusive; nt = no result given.
SMILES,PP1 inh,ALR H2O2 inh,PP5 primary,CSC inhib,Calb FLC
Cc1n[nH]c(C)c1CN(C)C(=O)C1CCC(=O)N(CCc2cccc(F)c2)C1 (stereo not drawn),0.6,-2.9,0.0,3.0,21.3
CC(C)CCNC(=O)CC1Nc2c3ccccc3nc(=S)n2C1=O (stereo not drawn),-1.9,49.9,1.8,1.6,-6.7
Cc1nnc2sc(SCc3ccccc3Cl)nn2c1=O,-0.9,95.7*,0.3,11.4,?
O=S(Cc1ccc(Cl)cc1)CC(O)COc1ccc(Cl)cc1 (stereo not drawn),0.9,-1.3,3.8,-11.6,23.5
N#Cc1c(-c2ccc(Br)cc2)cc(-c2cccnc2)nc1N,-1.6,-4.8,2.4,1.7,?
CNC(=S)N1CCN(c2ccc(OC)cc2)CC1,-2.2,96.0*,3.5,-18.3,0.3
CCOC(=O)CSc1nc(N2CCOCC2)c2c(c1C#N)CC(C)(C)N(C)C2,-6.7,99.6*,-4.4,3.0,-0.9
O=C(CSc1nc(O)c(C2CCCCC2)c(=O)[nH]1)Nc1ccc(F)cc1,4.1,98.7*,0.5,12.0,-2.6
CC(/C=N/n1c(-c2cccnc2)n[nH]c1=S)=C\c1ccco1,-0.3,-3.1,-1.5,-0.8,11.2
Cc1nn2c(NCCCN(C)C)c3c(nc2c1-c1ccccc1)CCC3,2.1,87.8*,-1.8,nt,-14.6
CCNc1nc(NCC)nc(N/N=C/c2ccccc2)n1,-4.9,56.9,1.3,-10.3,3.3
Cc1nn(C2CCS(=O)(=O)C2)c(Cl)c1/C=C/C(=O)OCC(=O)N(C)C (stereo not drawn),-2.4,-6.6,-0.7,-5.7,-7.3
COc1cccc(N2C(=O)C(CC(=O)Nc3ccc(F)cc3)N(C3CCCCC3)C2=O)c1 (stereo not drawn),-0.6,-2.5,-0.1,nt,33.1
Cc1ccc(NC(=O)/C=C/c2ccc([N+](=O)[O-])s2)c(C)c1,-4.5,nt,-3.5,106.7*,2.2
O=C1OC(c2ccc(Cl)cc2)/C(=C(/O)c2ccccc2)C1=O (stereo not drawn),-1.8,97.2*,-0.8,-2.8,-0.9
CCC1(c2ccc(Cl)cc2)NC(=S)N(c2ccc(C)cc2)N1 (stereo not drawn),-1.1,-3.6,2.7,2.2,0.2
O=C(NCCCN1CCCCC1)c1ccc2c(=O)n(CCc3ccccc3)c(=O)[nH]c2c1,-0.6,-0.5,1.1,-11.6,-0.6
O=C(COc1ccc2c(c1)OCO2)NC12CC3CC(CC(C3)C1)C2,4.0,-10.1,1.4,68.1,nt
Cc1noc(C)c1C(=O)Nc1ccccc1N1CCCC1,-2.9,93.6*,-0.6,nt,nt
C/C(=N\NC(=O)c1ccccc1)c1ccc(NC(=O)c2cccs2)cc1,-1.4,nt,-0.2,-8.4,-19.2
Cc1cc(Cl)ccc1OCC(=O)Nc1nc(-c2cccnc2)cs1,2.3,-5.2,-0.8,2.2,3.3
COc1ccc(OC)c(CN2CCN(C(=O)c3cccs3)CC2)c1,0.3,-1.6,-0.3,-0.9,-11.8
COc1ccc(N2CCN(CC(=O)NC(C)c3ccccc3)CC2)cc1 (stereo not drawn),-1.6,95.1*,0.9,-3.3,6.2
O=C(CSc1ncnc2ccccc12)c1cccs1,-3.0,98.8*,0.8,2.7,-2.5
COc1nc(Nc2ccc(C(C)C)cc2)nc(OC)n1,-1.6,7.2,-0.5,10.6,50.5
SMILES,PP1 inh,ALR H2O2 inh,PP5 primary,CSC inhib,Calb FLC
COc1cc(/C=C2\NC(=S)N(C)C2=O)ccc1OCc1ccccc1F,11.7,2.0,-0.1,14.4,-0.3
COc1ccc(C(=O)Nc2ccc3c(c2)nc2n3CCSC2)cc1,0.8,99.4*,3.6,4.2,-5.1
Cc1ccc(NC(=O)CN2C(=O)N/C(=C/c3ccco3)C2=O)cc1,2.5,7.7,-0.2,-12.5,-10.2
O=C(O)C1CCC(CNCc2ccccc2Cl)CC1 (stereo not drawn),2.1,-24.6,2.7,0.1,23.3
NNc1nc(-c2ccccc2)cc(-c2ccccc2)n1,0.8,-12.1,-0.7,80.1*,59.1
Cc1cc(C)c(O)c(-c2cc(C(=O)Nc3cccnc3)[nH]n2)c1,-2.7,97.9*,3.2,47.3,-8.8
O=C(O)c1[nH]c2ccccc2c1NS(=O)(=O)c1ccc(F)cc1,-6.0,94.4*,0.3,-7.5,nt
C/C(=N\Nc1cccc(Cl)c1)c1ccncc1,5.4,99.5*,1.6,33.0,-34.0
CC(C)(C)c1nnc2sc(SCCN3C(=O)c4ccccc4C3=O)nn2c1=O,1.1,98.7*,-0.1,nt,-2.6
COc1ccccc1N1CCN(C(=O)CCNS(=O)(=O)c2cc(Br)cnc2N)CC1,-4.5,98.5*,-2.0,3.3,3.7
COc1ccc(C)cc1NC(=O)CSc1nnnn1Cc1ccccc1,3.3,-3.1,-0.7,-5.6,-5.0
Cc1ccccc1CC1S/C(=N/N=C/c2ccco2)NC1=O (stereo not drawn),0.9,nt,1.9,51.4,-7.9
Cc1sc(NC(=O)c2ccccc2F)c(CN2CCCCC2)c1C,1.4,95.2*,6.2,0.0,2.6
CCCCOc1cccc(C(=O)NC(=S)Nc2cccnc2)c1,-1.5,nt,1.3,-11.2,22.9
C=CCn1c(OCc2ccccc2)n[nH]c1=S,-2.2,96.0*,0.7,-12.3,0.5
COc1cccc(-n2c(SC3CCOC3=O)nc3ccccc3c2=O)c1 (stereo not drawn),-1.6,94.6*,1.7,-4.0,-5.6
Cn1ccnc1SCC(=O)Nc1ccc2c(c1)COC2=O,-2.1,99.2*,1.5,-5.8,-4.3
CCN(CCNC(=O)CCCn1nc(C)n2c(cc3sccc32)c1=O)c1ccccc1,-0.6,98.4*,3.1,-6.4,-3.9
CN1C(=O)C(=O)/C(=C(/O)c2ccc(Br)cc2)C1c1ccc(Cl)cc1 (stereo not drawn),11.1,23.4,0.1,-9.5,4.2
Cc1cccc(-n2c(-c3ccncc3)n[nH]c2=S)c1,-2.0,91.5*,-1.0,-5.2,4.9
O=C(NCC(=O)N1CCN(c2ccccc2O)CC1)c1cccs1,-0.8,99.1*,-0.9,-6.3,15.4
COc1ccc(N=c2sc3ccccc3n2C)cc1,-1.0,98.4*,2.3,-1.8,26.8
Cc1nc(SCC(=O)c2ccc(Cl)cc2)c([N+](=O)[O-])[nH]1,0.2,98.7*,0.2,-1.3,?
Cc1cnc(C(=O)OCC(=O)NCc2ccc3c(c2)OCO3)cn1,1.6,-3.7,1.1,-9.9,0.1
COc1ccc2cc(C(c3nnnn3CCc3ccccc3)N3CCC(O)CC3)c(=O)[nH]c2c1 (stereo not drawn),-1.5,18.4,0.4,nt,nt
SMILES,PP1 inh,ALR H2O2 inh,PP5 primary,CSC inhib,Calb FLC
O=C(CCC1N=C2c3ccccc3N=C(SCc3ccccc3Cl)N2C1=O)NCc1ccco1 (stereo not drawn),5.4,99.3*,3.2,nt,30.6
Cc1ccc(NNC(=O)CCc2ccccc2)c(C)c1,-2.2,50.5,1.2,-13.3,6.8
CCOc1ccc(NCc2nc3ccccc3n2CCOc2ccccc2)cc1,6.4,5.3,2.3,6.6,-3.3
CCCC(=O)NC(NC(=S)Nc1ccc(N=Nc2ccccc2)cc1)C(Cl)(Cl)Cl (stereo not drawn),5.2,0.4,5.1,119.1*,-23.6
Cc1ccc(S(=O)(=O)Nc2cccc(-c3ccc(N4CCCCCC4)nn3)c2)cc1C,17.1*,-3.1,4.3,18.2,4.3
Cc1ccc(N2C(=O)CS(=O)C(c3ccccc3)C2=O)cc1C (stereo not drawn),2.5,98.1*,0.7,-15.8,7.4
